Here are results for 9 compounds from PubChem BioAssay (Tox21).

Assay [1] can be described thus: qHTS assay to identify small molecule antagonists of the androgen receptor (AR) signaling pathway using the MDA cell line in the presence of 0.5 nM R1881 - cell viability counter screen (AID 1259242). Note: nearly all actives have a fitted effect of over 45% in size. In a few lines:
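MDA-kb2 cells (MMTV-luciferase, AR/GR responsive) were treated with compounds plus 0.5 nM R1881 (final) for 16 hr at 37C, 0% CO2. Viability was then read in the same wells as live-cell protease fluorescence (CellTiter-Fluor, 30 min).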

Assay [2] has as its target Estrogen receptor (Homo sapiens) (UniProt P03372). Briefly: qHTS assay to identify small molecule antagonists of the estrogen receptor alpha (ER-alpha) signaling pathway using the BG1 cell line in the presence of 0.1 nM 17-beta-estradiol (AID 1259244). Note: nearly all actives have a fitted effect of over 50% in size. In a few lines:
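VM7Luc4E2 cells (endogenous full-length ER-alpha, 4×ERE-luciferase), kept 5 days in phenol red-free, charcoal-stripped FBS medium; 4,000 cells/well. Compounds added with 0.1 nM (final) 17beta-estradiol, 22 hr at 37C; luminescence read with ONE-Glo after 30 min.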
(In general: Quantitative high-throughput screening tests each substance at several concentrations.)

A short description of assay [3]: qHTS assay to identify small molecule phospholipidosis (PLD) inducers (AID 1259344; active = well fitted curve in the direction sought with a large enough effect; an effect the other way counts as inactive or inconclusive). In short, it runs like this:
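HepG2 cells on collagen I, attached 4 h at 37 C, were co-treated with compound and LipidTOX Red dye for 24 h at 37 C, then fixed with paraformaldehyde plus Hoechst 33342 and imaged by high-content microscopy for phospholipid accumulation.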

Assay [4] is described as follows: qHTS assay to identify small molecule HDAC inhibitors (AID 1259364). Note: top concentration of the series differs between compounds; nearly all actives have a fitted effect of over 45% in size. In a few lines: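 Wild-type HCT-116 cells, plated overnight at 37 C, exposed to compounds 2 hr at 37 C; luminogenic HDAC-Glo substrate then added 30 min at room temperature. Luminescence reports relative endogenous class I/II HDAC activity.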
The nature of assay [5]: qHTS assay to identify small molecule HDAC inhibitors - cell viability counter screen (AID 1259365). Note: series mostly up to about 92 µM; nearly all actives have a fitted effect of over 50% in size. In a few lines:
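Counter screen in wild-type HCT-116 cells: compounds dissolved in DMSO are pin-transferred onto overnight-plated cells and left 2hr at 37C. ATP-based CellTiter-Glo luminescence then measures viable cells.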

Assay [6] is described as follows: qHTS assay to identify small molecule agonists of the sonic hedgehog signaling (Shh) pathway - cell viability counter screen (AID 1259366). Note: nearly all actives have a fitted effect of over 50% in size. Note: potency is the fitted concentration of half-maximal effect. In short, it runs like this: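 Cells are plated at 2,000 per well and left 4hr at 37C, 5% CO2 before compound addition. After 23hr of treatment, CellTiter-Fluor reagent is added for 1hr at 37C and fluorescence is measured.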

A short description of assay [7]: qHTS assay to identify small molecule antagonists of the sonic hedgehog signaling (Shh) pathway - cell viability counter screen (AID 1259367). Note: nearly all actives have a fitted effect of over 55% in size. In short, it runs like this: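 NIH/3T3-derived Gli1-Luc reporter cells (2,000 per well) rested 4 hr at 37 C, then received DMSO compounds plus conditioned medium. After 23 hr of treatment, CellTiter-Fluor was added for 1 hr at 37C and fluorescence read.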

A short description of assay [8]: qHTS assay to identify small molecule agonists of the sonic hedgehog signaling (Shh) pathway (AID 1259368; calls by dose curve;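 note: NIH/3T3-derived 3T3Gli1-Luc cells carrying a stable Gli1-driven firefly luciferase reporter; series mostly up to about 92 µM; nearly all actives have a fitted effect of over 15% in size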). In short, it runs like this:
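NIH/3T3-derived 3T3Gli1-Luc cells with stably integrated Gli1-driven firefly luciferase, 2,000 cells/well, compounds added after 4 hr. Incubated 24 hr at 37C, 5% CO2; luminescence read after 30 min with luciferase reagent at room temperature.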

Assay [9] is described as follows: qHTS assay to identify small molecule antagonists of the sonic hedgehog signaling (Shh) pathway (AID 1259369; calls by dose curve; note: nearly all actives have a fitted effect of over 45% in size; note: potency is the fitted concentration of half-maximal effect). In a few lines:
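NIH/3T3-derived Gli1-Luc reporter cells plated 4 h, dosed with compound, then stimulated with conditioned medium for 24 h at 37 C. Firefly luciferase luminescence read after 30 min with detection reagent at room temperature.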

Assay [10] concerns the target Estrogen receptor beta (Homo sapiens) (UniProt Q92731). Kind of assay: qHTS assay to identify small molecule agonists of the estrogen receptor beta (ER-beta) signaling pathway (AID 1259377; active = well fitted activation curve with a large enough effect in the signal ratio in the repeat runs, not every such curve was filed as active; the % refers to the signal ratio). In short, it runs like this: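 Agonist mode cell assay in GripTite HEK293T cells expressing an ER-beta fusion that drives beta-lactamase from an Upstream Activator Sequence; 16 hr compound exposure at 37C, then 2 h LiveBLAzer B/G FRET substrate at room temperature, fluorescence read-out.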

For assay [11] the target is unchanged. Briefly: qHTS assay to identify small molecule antagonists of the estrogen receptor beta (ER-beta) signaling pathway (AID 1259378; active = well fitted inhibition curve with a large enough effect in the signal ratio in the repeat runs, not every such curve was filed as active; the % refers to the signal ratio). In short, it runs like this: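 ER-beta-UAS-bla HEK293T (GripTite) cells in 2% charcoal-stripped FBS medium were preincubated 6 hr at 37C, dosed with compound, then stimulated with 1 nM E2 (final) for 16 hr; beta-lactamase reporter read by B/G FRET fluorescence after 2 hr substrate loading.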

A short description of assay [12]: qHTS assay to identify small molecule agonists of the androgen receptor (AR) signaling pathway in the presence of an antagonist - cell viability counter screen (AID 1259379).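 Note: MDA-kb2 human breast cancer cells carrying an MMTV luciferase reporter; series mostly up to about 92 µM; nearly all actives have a fitted effect of over 25% in size.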 In short, it runs like this: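 MDA-kb2 cells (MMTV-luciferase, AR/GR), 3,000/well, 5 h attachment, then 3.0 µM nilutamide (final) and compounds at 15 concentrations. Viability by CellTiter-Fluor fluorescence after 16 h at 37 °C, 0% CO2, in the reporter wells.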

Assay [13] in a line: qHTS assay to identify small molecule agonists of the estrogen receptor beta (ER-beta) signaling pathway - cell viability counter screen (AID 1259380). Note: nearly all actives have a fitted effect of over 30% in size. In a few lines: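 ER-beta-UAS-bla HEK293T cells in medium with 2% charcoal-stripped FBS, pre-incubated 6 hr, then treated 16 hr at 37C. Cytotoxicity read in the same wells by CellTiter-Glo luminescence after 30 min at room temperature.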

A short description of assay [14]: qHTS assay to identify small molecule antagonists of the estrogen receptor beta (ER-beta) signaling pathway - cell viability counter screen (AID 1259382). Note: series mostly up to about 92 µM; nearly all actives have a fitted effect of over 55% in size. In short, it runs like this:
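ER-beta-UAS-bla HEK293T cells in 2% charcoal-stripped FBS medium, treated with compound plus 1 nM 17-beta-estradiol for 16 h at 37C. Viability read by CellTiter-Glo luminescence after 30 min at room temperature in the same wells.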

In assay [15] the target is Estrogen receptor (Homo sapiens) (UniProt P03372). Briefly: qHTS assay to identify small molecule agonists of the estrogen receptor alpha (ER-alpha) signaling pathway in the presence of an antagonist (AID 1259383; calls by dose curve; note: top concentration of the series differs between compounds; nearly all actives have a fitted effect of over 15% in size). In short, it runs like this: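 VM7Luc4E2 cells express endogenous full-length ER-alpha with an ERE-luciferase reporter and were hormone-deprived for 5 days. Compounds at 15 concentrations were added with 10.0nM ICI-182,780 for 22hr at 37C. Luminescence was read with ONE-Glo.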

A short description of assay [16]: qHTS assay to identify small molecule agonists or antagonists of the thyroid stimulating hormone receptor (TSHR) signaling pathway - wild type cell line counter screen (AID 1259384; calls by dose curve). In a few lines: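 Wild-type HEK293 cells were plated 18 h at 37 C/5% CO2, pin-dosed with compound plus Ro20-1724 medium, held 30 min at room temperature, then given cAMP-d2 and anti-cAMP-cryptate; fluorescence was read after 1 h. Fifteen concentrations, triplicate.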

Assay [17] addresses Thyrotropin receptor (Homo sapiens) (UniProt P16473). Kind of assay: qHTS assay to identify small molecule antagonists of the thyroid stimulating hormone receptor (TSHR) signaling pathway (AID 1259385; calls by dose curve; note: nearly all actives have a fitted effect of over 20% in size). In short, it runs like this:
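TSHR-HEK293 cells were plated and held 18 h at 37C/5% CO2, then given compound plus Ro20-1724 and stimulated with TSH at 1.5 ng/mL final. After 30 min at room temperature, cAMP was detected with cAMP-d2/anti-cAMP-cryptate (1 h) by fluorescence.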

The nature of assay [18]: qHTS assay to identify small molecule agonists of the estrogen receptor alpha (ER-alpha) signaling pathway in the presence of an antagonist - cell viability counter screen (AID 1259386).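 Note: series mostly up to about 92 µM; cells exposed to compounds for 22 h at 37 °C before the viability read; nearly all actives have a fitted effect of over 30% in size.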 In a few lines: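 Cell viability in VM7Luc4E2 cells (endogenous full-length ER-alpha) measured by CellTiter-Fluor fluorescence in the same wells as the luciferase screen. Cells pre-cultured 5 days in charcoal-stripped serum, then treated 22 h with compounds at 15 concentrations plus 10.0nM ICI-182,780.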

A number with no mark means an inactive call. Results filed as inconclusive are left out. Activity calls are given as the source filed them. Unless noted, calls come from the whole dose curve; as a rule, active = well fitted curve in the direction sought with a large enough effect in the repeat runs; inconclusive = weak or mixed curves; inactive = no such curve, though single readings can be large; an effect the other way counts as inactive or inconclusive.

Thyrotropin receptor (Homo sapiens), sequence (P16473 whole entry, looked up): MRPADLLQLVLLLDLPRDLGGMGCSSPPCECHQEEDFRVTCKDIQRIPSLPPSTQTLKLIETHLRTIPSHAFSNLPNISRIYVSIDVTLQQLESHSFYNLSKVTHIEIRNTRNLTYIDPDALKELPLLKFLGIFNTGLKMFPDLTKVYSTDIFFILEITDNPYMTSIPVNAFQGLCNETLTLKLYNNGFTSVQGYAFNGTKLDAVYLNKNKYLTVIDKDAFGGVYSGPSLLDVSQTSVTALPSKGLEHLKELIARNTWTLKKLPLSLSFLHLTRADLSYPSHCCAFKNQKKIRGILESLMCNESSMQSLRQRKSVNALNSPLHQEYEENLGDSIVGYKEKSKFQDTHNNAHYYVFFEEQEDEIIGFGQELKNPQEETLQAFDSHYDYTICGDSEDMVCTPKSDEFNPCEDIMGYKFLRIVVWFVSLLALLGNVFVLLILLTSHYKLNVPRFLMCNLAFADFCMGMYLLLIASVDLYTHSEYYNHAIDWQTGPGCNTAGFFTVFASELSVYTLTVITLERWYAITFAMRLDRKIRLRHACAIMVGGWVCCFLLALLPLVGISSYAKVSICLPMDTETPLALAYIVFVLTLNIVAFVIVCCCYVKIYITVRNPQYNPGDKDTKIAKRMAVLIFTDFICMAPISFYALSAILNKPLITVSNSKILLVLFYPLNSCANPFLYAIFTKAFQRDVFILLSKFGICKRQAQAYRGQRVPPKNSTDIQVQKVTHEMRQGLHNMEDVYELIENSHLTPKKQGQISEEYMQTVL
Estrogen receptor (Homo sapiens), sequence (P03372 whole entry, looked up): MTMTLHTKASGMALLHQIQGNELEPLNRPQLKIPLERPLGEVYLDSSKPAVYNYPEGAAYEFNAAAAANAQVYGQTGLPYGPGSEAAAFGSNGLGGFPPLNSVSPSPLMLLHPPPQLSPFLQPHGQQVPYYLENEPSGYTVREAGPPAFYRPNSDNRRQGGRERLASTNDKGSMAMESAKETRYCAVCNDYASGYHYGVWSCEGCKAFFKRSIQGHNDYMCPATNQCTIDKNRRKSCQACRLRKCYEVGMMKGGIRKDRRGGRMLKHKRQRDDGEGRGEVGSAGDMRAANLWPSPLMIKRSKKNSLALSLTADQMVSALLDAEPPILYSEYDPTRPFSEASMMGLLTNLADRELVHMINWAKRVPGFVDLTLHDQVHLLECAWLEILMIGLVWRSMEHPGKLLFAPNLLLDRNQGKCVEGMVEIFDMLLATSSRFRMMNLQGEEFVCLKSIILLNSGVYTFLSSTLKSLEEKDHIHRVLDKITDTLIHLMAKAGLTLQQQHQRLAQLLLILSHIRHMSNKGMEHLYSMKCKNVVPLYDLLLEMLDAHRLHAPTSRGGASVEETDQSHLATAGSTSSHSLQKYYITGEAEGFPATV
Estrogen receptor beta (Homo sapiens), sequence (Q92731 whole entry, looked up, the tested form may be a part): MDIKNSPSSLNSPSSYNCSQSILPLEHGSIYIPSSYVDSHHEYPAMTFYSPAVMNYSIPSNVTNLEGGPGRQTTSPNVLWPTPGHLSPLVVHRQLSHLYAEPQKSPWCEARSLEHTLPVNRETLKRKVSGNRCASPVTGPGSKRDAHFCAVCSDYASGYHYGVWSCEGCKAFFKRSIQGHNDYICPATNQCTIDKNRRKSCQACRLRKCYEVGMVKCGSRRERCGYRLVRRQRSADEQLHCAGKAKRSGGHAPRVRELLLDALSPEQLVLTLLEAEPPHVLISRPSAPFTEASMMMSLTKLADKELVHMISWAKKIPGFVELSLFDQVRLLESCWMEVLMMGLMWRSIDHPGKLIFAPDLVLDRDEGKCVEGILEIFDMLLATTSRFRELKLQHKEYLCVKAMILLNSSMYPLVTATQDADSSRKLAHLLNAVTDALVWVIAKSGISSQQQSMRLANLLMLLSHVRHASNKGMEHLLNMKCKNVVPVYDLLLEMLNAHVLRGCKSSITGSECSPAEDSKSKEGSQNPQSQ

As for `CC(C)CCCC(C)N` (stereo not given), the Potency result in assay [1], in assay [3], in [4], in assay [6], in assay [7] and in assay [9] was “inactive” in each case. In addition, the Potency result in [12], in assay [13], in assay [14], in [15], in assay [17] and in assay [18] was “inactive” each time. Further, the result in [2], in assay [5], in assay [8], in assay [10], in assay [11] and in [16] was inactive.

On to `CC/C=C\CC/C=C/C(OCC)OCC`, for which the Potency result in assay [1], in assay [4], in assay [6], in [7], in assay [12] and in assay [13] was “inactive” in each case. The Potency entry in [14], in assay [17] and in assay [18] was “inactive” in each case. In addition, the call in assay [5], in [8], in assay [10], in assay [11] and in [16] was inactive. For the same compound, the Potency in [9] is 27.3 µM (active).

With `COc1ccc(CCN(C)CCCC(C#N)(c2cc(OC)c(OC)c(OC)c2)C(C)C)cc1OC` (stereo not given), the Potency entry in [1], in assay [4], in assay [12], in [13] and in [14] was “inactive” throughout. Also, the compound was called inactive in [5], in assay [8], in assay [10], in assay [11] and in assay [16]. In assay [6], the Potency was 15 µM (active).

Consider `CC(=O)Nc1c(I)cc(I)c(C(=O)O)c1I`, for which the Potency entry in assay [1], in assay [3], in assay [4], in assay [6], in assay [7] and in assay [9] was “inactive” each time. In addition, the Potency result in assay [12], in assay [13], in [14], in [15] and in assay [18] was “inactive” in each case. Further, the outcome in assay [2], in [5] and in assay [8] was inactive.

In the case of `C[N+](C)(C)CC(O)CC(=O)[O-]` (stereo not given), the Potency result in assay [1], in [3], in [4], in [6], in [7] and in [9] was “inactive” in each case. The Potency result in [12], in assay [13], in assay [14], in [17] and in assay [18] was “inactive” each time. The compound was classed as inactive in assay [5], in [8] and in assay [16].

As for `COc1nc(N)nc2c1ncn2[C@@H]1O[C@H](CO)[C@@H](O)[C@@H]1O`, the Potency result in assay [1], in assay [3], in assay [4], in assay [6], in [7] and in assay [9] was “inactive” throughout. For the same compound, the Potency result in assay [12], in assay [13], in [14], in assay [17] and in [18] was “inactive” each time. Moreover, the compound was classed as inactive in assay [5], in [8], in assay [10] and in assay [11].

With `Nc1ccccc1S(=O)(=O)O`, the Potency entry in assay [1], in assay [4], in assay [6], in assay [7], in assay [9] and in [12] was “inactive” each time. Moreover, the Potency result in [13], in assay [14], in assay [17] and in assay [18] was “inactive” in each case. Besides, the call in [5], in assay [8], in [10], in [11] and in [16] was inactive.

Take `CCN1CCC[C@H]1CNC(=O)c1c(O)c(Cl)cc(Cl)c1OC`: the Potency entry in assay [1], in assay [3], in assay [4], in [6], in [7] and in assay [12] was “inactive” in each case. Also, the Potency entry in assay [13], in assay [14], in assay [15], in assay [17] and in assay [18] was “inactive” throughout. Besides, the outcome in assay [2], in assay [5], in [10] and in assay [11] was inactive.

For `O=C1CCCCCCCCCCCN1`, the Potency entry in [1], in assay [6], in assay [7], in assay [12], in assay [13] and in assay [14] was “inactive” in each case. Further, the Potency entry in assay [15], in [17] and in assay [18] was “inactive” each time. The result in [2], in assay [5], in assay [10] and in assay [11] was inactive.
